HT1080-NT tox: kills 2HG-producing HT-1080-NT fibrosarcoma cells; HT-1080-NT fibrosarcoma viability, CellTiter-Glo ATP luminescence, 48 h; Potency, µM (highest dose often 46.1 µM), inactives show at the highest dose activity, negative = less viability, usual class: cytotoxic; 360,000 compounds, 1.6% hits; AID 686970;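 further: NT is the 2HG producing partner of a matched IDH1 knockdown line; potency means the concentration at half of the fitted maximal effect; 0% = DMSO-treated cells and -100% = media-only wells without cells; nearly all actives have a fitted effect of over 55% in size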
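Luminescent CellTiter-Glo readout after 48 hours of compound exposure at 37 degrees C defined viability of HT-1080-NT cells. Activity was normalized to DMSO wells and cell-free media wells; concentration-response curves were fitted and assigned curve classes.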
TDP1 cell CPT: DT40-hTDP1 cell growth loss with CPT; chicken DT40 Tdp1-/-;hTDP1 cells + 20 nM CPT, ATP luminescence, 48 h; Potency, µM (top dose mostly 46.2 µM), for the others: at the highest dose activity change, negative = growth inhibition, hits mostly inhibitors; 420,000 compounds, 12% hits; AID 686979; further: potency means the concentration at half of the fitted maximal effect; nearly all actives have a fitted effect of over 55% in size
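Cell growth measured by CellTiter-Glo luminescence after a minimum 48 h, 37 C compound exposure with 20 nM CPT in Tdp1-knockout DT40 cells stably expressing hTDP1, seeded 400/well; qHTS titration format.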
IL1B secr inh: inhibitors of inflammasome signaling (IL-1 beta secretion); activity change, % at 57.5 µM; THP-1 LPS/ATP IL-1B secretion, AlphaLISA, 16 h; hits give low values; 360,000 compounds, 4.7% hits; in the data active means activity change below about -50%; inconclusive means mostly about -30% to -49%
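Secreted IL-1B measured by AlphaLISA bead assay after 16 h compound exposure of THP-1 cells; compounds (final up to 57.5 uM) added 1 h before LPS (250 ng/mL) and ATP (1.25 mM) stimulation; lower signal means less secretion.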
DT40 TDP1 no CPT: qHTS for Inhibitors of human tyrosyl-DNA phosphodiesterase 1 (TDP1): qHTS in cells in absence of CPT | Potency, µM (series often up to 46.2 µM), inactives show top-dose activity change, negative = growth inhibition, most hits filed as inhibitors | 420,000 compounds, 15% hits | AID 686978, 2013 | DT40 Tdp1-/- hTDP1 cells, no CPT, ATP luminescence, 48 h; further: potency means the concentration at half of the fitted maximal effect; nearly all actives have a fitted effect of over 55% in size
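Cells were dispensed at 400 per well, compounds added by pin tool, plates incubated ≥48 hr at 37 °C, then CellTiter-Glo added for 30 min at room temperature before luminescence reading. Line: DT40 Tdp1-/- complemented with hTDP1; camptothecin omitted.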
ELG1 repair inh: inhibitors of ELG1-dependent DNA repair in HEK293T cells; HEK293T ELG1-luciferase reporter, luminescence, 16 h; DNA damage induced by 5-fluorouridine; Potency, µM (doses to about 46.1 µM), for the others: top-dose activity change, negative = inhibition, most hits filed as inhibitors; AID 504467; 330,000 compounds, 2.3% hits; further: potency means the concentration at half of the fitted maximal effect; nearly all actives have a fitted effect of over 55% in size
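Cells (2,000 per well) received 5-fluorouridine plus test compound or DMSO and were incubated 16 hr at 37 °C, 5% CO2. Luciferase activity was read by luminescence 30 min after ONE-Glo addition; signal suppression marked inhibition of damage-induced ELG1 function.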
HT1080 IDH1KD tx: kills HT-1080 cells with IDH1 knockdown. HT-1080 IDH1 knockdown viability, ATP luminescence, 48 h. AID 686971. 360,000 compounds, 2% hits. Potency, µM (top dose mostly 46.1 µM), inactives show at the highest dose activity, negative = toxicity, usual class: cytotoxic;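 further: potency means the concentration at half of the fitted maximal effect; 0% = DMSO wells and -100% = cell-free medium wells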
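CellTiter-Glo luminescence after 48 h compound exposure at 37 degrees C of IDH1-knockdown HT-1080 cells in 5% FBS RPMI. %Activity scaled between DMSO wells and cell-free media wells, with curves fitted and assigned curve classes.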
* hit, by the source's call; ? = inconclusive; . = not tested or not shown. Shown are actives, neighbours in structure and some others; about 19% of the full set was active somewhere. Unless noted, the call rests on the fitted dose curve; in most records, active means well fitted curve in the direction sought with a large enough effect; inconclusive means small, poorly fitted or top-dose-only effect, or another doubt; inactive means no such curve, though single readings can be large; an effect the other way counts as inactive or inconclusive. Unless noted, on the % scale 0 is the no-effect control and ±100 the full control effect.

SMILES	HT1080-NT tox	TDP1 cell CPT	IL1B secr inh	DT40 TDP1 no CPT	ELG1 repair inh	HT1080 IDH1KD tx
Cc1ccc(NC(=O)C(=O)C2C(=O)Nc3ccccc32)cc1 (stereo not given)	11%	?	-7	?	?	5%
COC(=O)[C@H]1[C@H]2C[C@@H]3c4[nH]c5ccccc5c4CCN3C[C@H]2C[C@@H](OC(=O)c2cc(OC)c(OC)c(OC)c2)[C@@H]1OC	.	1.1µM*	.	15µM*	.	.
Cn1cccc1C(=O)N1CCC2(CCN(Cc3ccccc3)CC2)CC1	.	0%	.	-6%	.	.
Cc1nc(C(Cl)(Cl)Cl)nc2[nH]ccc(=O)c12	-14%	?	133	16µM*	-12%	?
Cc1ccc(CNC(=O)c2cc3cc(Br)ccc3oc2=N)cc1	0%	-28%	-3	-20%	-2%	10%
CNC(=S)N(Cc1cc2ccc(OC)cc2[nH]c1=O)CC1CCCO1 (stereo not given)	8%	0%	0	2%	2%	-5%
CCCNC(=O)c1cc(C2CCCCN2S(=O)(=O)c2ccc(F)cc2F)on1 (stereo not given)	4%	0%	67	-27%	.	-2%
COc1cc2nc(CSc3nc(-c4ccc(F)cc4)cs3)[nH]c(=O)c2cc1OC	10%	15µM*	11	?	23µM*	1%
Cc1ccc(-c2nnc(SCCC(=O)Nc3ccccc3)n2C)cc1	.	-24%	.	-16%	.	.
O=C(CSc1nc2ccncc2[nH]1)Nc1ccccc1C(F)(F)F	-2%	?	38	15µM*	?	0%
CC1CCc2c(sc(NC(=O)Cc3ccccc3)c2C(=O)Nc2ccc(Cl)cc2)C1 (stereo not given)	.	15µM*	.	?	.	.
CCOc1ccc(NC(=O)CN(C)C(=O)c2c(C)nn(-c3ccc(F)cc3)c2Cl)cc1OCC	-3%	0%	-8	-8%	-15%	1%
CCSc1n[nH]c(=S)s1	-6%	-6%	20	0%	-13%	19%
O=[N+]([O-])c1cccc(/C=N/N=C\c2ccccc2)c1	7%	9%	-18	-20%	16%	3%
CC(Oc1ccc(O)cc1)(P(=O)(O)O)P(=O)(O)O	.	25%	.	-9%	.	.
Cn1ncc2c1NC(c1ccc(F)cc1)SCC2=O (stereo not given)	4%	-12%	6	-27%	.	4%
CN(CC(=O)Nc1ccccc1Br)C(=O)c1ccc(COc2ccccc2)cc1	-13%	?	-9	?	6%	-14%
O=C(Nc1nnc([C@H]2C[C@H](O)[C@@H](CO)O2)s1)c1ccccc1F	?	3%	25	-6%	.	23%
CC(C)(C)[C@@H]1C=C(C(=O)NCc2ccccc2)O[C@H](OCc2ccc(CO)cc2)C1	6%	?	-12	-35%	?	-1%
Cc1cc(C(=O)Nc2nc3c(s2)CCCC3)cs1	6.3µM*	?	?	?	?	?
COc1cc(NC(=O)c2cc(-c3ccccc3O)no2)cc(OC)c1OC	.	2.3µM*	.	1.6µM*	.	.
CCN(Cc1ccccc1)C(=O)CN1C(=O)COc2ccc(S(=O)(=O)N(CC)CC)cc21	.	23µM*	.	?	.	.
COc1ccc(-c2cn3cccnc3n2)cc1NC(=O)COc1ccccc1	.	21µM*	.	13µM*	.	.
Cc1ccc(S(=O)(=O)N2CCN(C(=O)CN3C(=O)c4ccc([N+](=O)[O-])cc4C3=O)CC2)c(C)c1	3%	14%	13	1%	-1%	0%
CCOC(=O)/C=C/COc1ccccc1[N+](=O)[O-]	0%	12%	-9	-16%	?	-12%
SMILES	HT1080-NT tox	TDP1 cell CPT	IL1B secr inh	DT40 TDP1 no CPT	ELG1 repair inh	HT1080 IDH1KD tx
COc1ccc(-n2nc(C(=O)NCc3ccc(F)cc3)c3c4ccccc4n(C)c3c2=O)cc1	.	-2%	.	5%	.	.
CC(C)(C)CC(C)(C)n1nnnc1N	?	20%	42	14%	.	11%
COc1ccc(-c2csc3ncnc(N4CCN(C(=O)c5ccco5)CC4)c23)cc1	-20%	23µM*	44	?	7.3µM*	-21%
CCOc1ccc(OCCC(=O)OCC(=O)N2CCN(S(=O)(=O)c3ccc(Cl)cc3)CC2)cc1	?	?	-85*	23µM*	-20%	?
CCOC(=O)c1cccc(C2=CC(=O)CC(C)(C)C2)c1	1%	?	-3	-20%	3%	-2%
O=C(Cc1cc(=O)[nH][nH]1)N/N=C/c1c(F)cccc1Cl	0%	?	-10	34%	0%	-2%
O=C1OC(O)c2cccc3cccc1c23 (stereo not given)	3%	10%	-3	1%	.	0%
Cc1cccc(N/C(N)=N/c2nc(C)cc(C)n2)c1	-16%	?	-109*	16µM*	-7%	-15%
COc1cc(OC)cc(-c2cc3nc(C)c(CCC(=O)NCCc4cccc(C)c4)c(C)n3n2)c1	.	16µM*	.	?	.	.
CC(=O)c1cccc(NC(=O)c2sc(-n3nc(C)c(Cc4ccc5c(c4)OCO5)c3C)nc2C)c1	.	15µM*	.	15µM*	.	.
COc1ccccc1N1CCN(C(=O)c2cc3c(=O)oc4ccc(C)cc4c3s2)CC1	.	10%	.	6%	.	.
COC(=O)c1c(NC(C)=O)c2c3c(sc2n1Cc1cc(C)ccc1C)CCCC3	.	-18%	.	-56%	.	.
CC(=O)Nc1cc(-c2cccc(CO)c2)cn2c(-c3ccc(F)cc3)cnc12	-2%	23µM*	-23	?	.	-19%
Cc1c(N)cc[n+](CC(=O)c2ccccc2)c1C	-9%	21µM*	-70*	21µM*	14%	?
COc1ccc(-c2nn(-c3ccccc3)cc2/C=C/C(=O)NCCCn2ccnc2)cc1OC	-15%	-30%	?	15µM*	16µM*	?
Oc1cccc(/C=N/Nc2cc(N3CCOCC3)nc(N3CCOCC3)n2)c1	-3%	16µM*	-54*	15µM*	?	3%
